Assay outcomes deposited in PubChem by several laboratories.
BJeLR viability: MLPCN primary cell-based screen for lethality selective to Ras in HRASV12 cells; BJeLR (HRASV12) viability, CellTiter-Glo ATP luminescence, 48 h; actives 0.17% (n = 300,000); AID 1554, 2009; inhibition, % (test concentration not listed); in the data active = inhibition above about 50%; inconclusive = no clear call, values can overlap the other calls
Bead autofluor: flagged as autofluorescent in microsphere protease counterscreen; fluorescence intensity (concentration not given with the values); actives 3.1% (n = 360,000); compound autofluorescence counterscreen, microsphere flow cytometry; hits give high values; in the data active = fluorescence intensity above about 16000; inconclusive = no clear call, values can overlap the other calls
BoNT-F LC inh: BoNT/F light chain protease inhibitors, primary screen, biochemical, flow cytometry, MLPCN library. AID 588497, 2011. Multiplex microsphere protease cleavage assay. Botulinum neurotoxin type F light chain protease (Clostridium botulinum). inhibition, % at 10 µM. actives 0.22% (n = 360,000); in the data active = inhibition above about 35%, passing the limit was not always enough; inconclusive = no clear call, values can overlap the other calls; note: plate controls were buffer without enzyme for full effect and enzyme alone for no effect
BoNT A protease: BoNT/A light chain protease inhibitors, primary screen, biochemical, flow cytometry, MLPCN library; multiplex microsphere protease substrate cleavage; inhibition, % at 10 µM; actives 0.17% (n = 360,000); note: plate controls were buffer without enzyme for full effect and enzyme alone for no effect
Anthrax LF prot: Bacillus anthracis LF protease inhibitors, primary screen, biochemical, multiplex microsphere, MLPCN library; Lethal factor (Bacillus anthracis), P15917; multiplex microsphere protease cleavage assay; inhibition, % at 10 µM; actives 0.12% (n = 360,000); AID 588501, 2011; note: plate controls were buffer without enzyme for full effect and enzyme alone for no effect
3CLpro inhibitor: SARS-CoV 3CLpro protease inhibitors, primary screen, biochemical, quenched FRET | Replicase polyprotein 1ab (Severe acute respiratory syndrome coronavirus), P0C6X7 | recombinant SARS-CoV 3CLpro, quenched FRET peptide cleavage | inhibition, % at 6 µM | actives 0.14% (n = 290,000) | AID 1706, 2009; in the data active = inhibition above about 12%
Numbers without * were called inactive; ? = inconclusive; . = no result given. A selection: hits, their analogues and other compounds. The true share with any hit is near 3.6%. Cut-off read from the data, not from the text of the source, unless noted: active = inhibition above about 30%; inconclusive = no clear call, values can overlap the other calls; inactive = below that.

SMILES | BJeLR viability | Bead autofluor | BoNT-F LC inh | BoNT A protease | Anthrax LF prot | 3CLpro inhibitor
CCOC(=O)c1sc(NC(=O)C2CC(=O)N(c3ccccc3OC)C2)nc1C (configuration not stated) | . | 6599 | -10.9 | -3.8 | -6.2 | .
Cc1ccccc1-n1c(SCC(=O)N2CCOCC2)nc(O)cc1=O | -4.8 | 21580* | -3.7 | ? | 0.5 | 7.9
Cc1ccccc1NC(=S)NC(=O)CCc1ccccc1 | -3.9 | 19923* | -2.6 | -0.6 | 4.2 | 4.2
CCOC(=O)NC(Nc1nc2ccccc2s1)(C(=O)OCC)C(F)(F)F (configuration not stated) | 2.1 | 25071* | -8.4 | -5.7 | -2.7 | 2.1
Cc1cccc(CCN2C(N(C)C)=NC[C@@H]2CC(C)C)c1 | . | 4386 | -6.7 | 0.9 | -4.7 | .
CC1=CCC(C(=O)O)(C(=O)N/N=C/c2cccs2)C(c2ccc(F)cc2)C1 (configuration not stated) | 12.8 | 8017 | 5.3 | 0.9 | 1.6 | 0.1
CC(=O)c1ccc(NC(=O)CSCCO)cc1 | -0.3 | 19947* | -1.0 | 0.0 | -5.2 | 1.7
CCC(=NC1CC1)c1c(O)n(C2CCCCC2)c(=O)[nH]c1=O | -9.8 | 9885 | 2.3 | -1.7 | -3.5 | 0.6
COC(=O)Nc1ccc2c(c1)N(C(=O)CCN1CCN3CCCC3C1)c1ccccc1S2 (configuration not stated) | 2.7 | 23102* | -3.7 | ? | -1.3 | 2.0
CCOC(=O)C1CCCN(C(=O)c2ccc(C(=O)c3ccccc3)cc2)C1 (configuration not stated) | . | ? | 0.3 | -0.3 | -6.1 | .
CCOC(=O)N1CCN(C(=S)NCCOC)CC1 | 2.6 | 18608* | 5.6 | 4.0 | -2.9 | 1.3
O=C(CSc1nnc(-c2ccccc2O)o1)N1CCc2ccccc2C1 | 0.9 | 20351* | -1.2 | ? | 1.1 | -0.9
O=C(Nc1ccc(F)c(Cl)c1)c1cc(C2CCCN(S(=O)(=O)c3cccc4cccnc34)C2)on1 (configuration not stated) | . | 3392 | -1.9 | 0.3 | -4.9 | .
C/C(=N/NS(=O)(=O)c1ccc(C)cc1C)c1c[nH]c2ccccc12 | 0.4 | 5152 | -10.7 | -3.9 | -3.2 | 1.2
CCN1C(=O)c2ccccc2S(=O)(=O)c2ccc(C(=O)NCC(OC)OC)cc21 | -4.1 | 3675 | 0.9 | 2.0 | 12.9 | -4.3
O=C(c1[nH]c(C(F)(F)F)nc1-c1ccccc1)N1CCN(C/C=C/c2ccccc2)CC1 | . | 5948 | -4.7 | -0.1 | -2.1 | .
N/C(=N\OS(=O)(=O)c1ccc(Br)cc1)c1ccncc1 | 3.9 | 21736* | 5.9 | 2.9 | 2.6 | 0.4
O=C1CC(=O)N(c2ccc(Cl)cc2Cl)C(=O)N1 | -2.7 | 21690* | 3.6 | 2.6 | -4.3 | -2.1
NC(=O)c1cc(Cc2ccccc2)sc1NC(=O)c1ccco1 | -1.5 | 11100 | -4.1 | -0.9 | -4.2 | -0.7
CC1CCCN(C(=O)C(Cc2ccccc2)n2cccc2)C1 (configuration not stated) | -10.3 | 6355 | 1.2 | -0.1 | -6.0 | -4.2
S=c1[nH]nc(C2CCCCC2)n1/N=C/c1ccncc1 | -14.0 | 2669 | -4.2 | -0.5 | -1.2 | -6.0
O=C(NC1CCCC1)c1ccc(CS(=O)(=O)Cc2ccccc2F)o1 | -8.3 | 5803 | 0.5 | 0.0 | -2.3 | -2.3
CSCC[C@H](NC(=O)[C@H](Cc1ccccc1)n1c(=O)[nH]c2ccccc2c1=O)C(=O)NCC1CCC(C(=O)O)CC1 (some centres not stated) | 10.8 | 5861 | 12.1 | 0.2 | -4.7 | 4.2
O=C(NCc1ccco1)c1ccc2c(=O)n(Cc3ccco3)c(SCC(=O)N3CCCC3)nc2c1 | . | 21141* | 0.2 | -0.7 | -1.1 | -0.2
CCOC(=O)Cn1c(=O)oc2cc(S(=O)(=O)NC(C)(C)CC)ccc21 | 1.8 | 4857 | 3.1 | 0.1 | -3.1 | -4.4
SMILES | BJeLR viability | Bead autofluor | BoNT-F LC inh | BoNT A protease | Anthrax LF prot | 3CLpro inhibitor
CN(C)Cc1c(O)c(Cl)cc2c3c(c(=O)oc12)CCCC3 | -9.3 | 2371 | -4.3 | -0.1 | -2.2 | -2.6
CC1(C)Oc2ccc(C(=O)NC3CCCC3)cc2N(CC(=O)NC2CCCCC2)C1=O | -3.4 | 17996* | -9.1 | -3.6 | -3.7 | -1.5
CCOc1cc(NS(=O)(=O)c2ccc(Cl)cc2)c(OCC)cc1NC(=O)CC(C)C | 2.2 | 11392 | -19.3 | -1.1 | -4.1 | 1.5
CCCCCn1c(SCc2ccncc2)nc2cc(C(=O)NCc3ccco3)ccc2c1=O | -3.6 | 19744* | 2.3 | ? | -8.7 | -3.8
CC(=O)N(C)c1ccc(NC(=O)COc2ccc(Br)cc2C)cc1 | -6.1 | 2162 | -5.6 | -0.7 | -0.9 | 0.9
N#Cc1ccc2sn(-c3ccccc3)c(=O)c2c1 | . | 4005 | 2.3 | 32.7* | -2.0 | .
O=c1[nH]c(C(Cl)Cl)nc2sc3c(c12)CCN(Cc1ccccc1)C3 | 2.4 | 4543 | -14.8 | 6.1 | 0.9 | 5.4
COc1cc(OC)nc(NC(=O)C(C)C)n1 | -6.0 | 4830 | 12.0 | 0.3 | 1.2 | -3.9
CCOC(=O)COc1nc2c(c(-c3ccco3)c1C#N)CCc1ccccc1-2 | -4.0 | 3921 | 17.3 | -8.1 | ? | -5.6
COc1cc(C2c3cc4c(cc3C(OC3OC5COC(c6cccs6)OC5C(O)C3O)C3COC(=O)C23)OCO4)cc(OC)c1O (configuration not stated) | 73.4* | 4243 | 2.7 | 0.5 | 5.8 | 1.0
c1ccc2[nH]c(Cn3nnc4ccccc43)nc2c1 | -2.8 | 2997 | 8.2 | 0.0 | -7.4 | .
COc1cc(-c2nnc(SCC#CCO)o2)cc(OC)c1OC | -7.6 | 22486* | -1.4 | -0.4 | -2.3 | 1.4
COc1ccccc1NS(=O)(=O)c1cccc(C(=O)NCC(c2ccccc2OC)N2CCCC2)c1 (configuration not stated) | 3.3 | 20056* | 8.1 | 1.0 | 0.3 | .
O=C1CC(c2ccccc2)CC2=C1CN(C1CCCCC1)CN2 (configuration not stated) | . | 23766* | -6.8 | -3.0 | -6.6 | -2.9
O=c1[nH]c(CSc2nnc(-c3ccccc3)n2-c2ccccc2)nc2ccccc12 | 2.7 | 2014 | -7.5 | -0.3 | 1.8 | 4.2
CCN(CC)C(=O)C(C)OC(=O)COc1ccc(Cl)cc1C (configuration not stated) | -14.5 | 22121* | -2.3 | -1.2 | -3.2 | 2.9
COc1ccc(C(=O)Nc2ccc(N3CCN(Cc4ccccc4)CC3)cc2)cc1 | -2.8 | 4152 | -7.2 | -0.2 | 2.3 | -1.6
Cc1ccc(Cc2c(-c3ccco3)nc3c(C)cc(Br)cn23)cc1 | . | 4729 | -3.8 | 2.0 | -3.7 | .
Cc1ccccc1NC(=O)OCc1cn(-c2ccc(Cl)cc2)nn1 | 0.7 | 22413* | 1.3 | -0.1 | -4.1 | -1.9
CCc1c(C(=O)Nc2ncn(Cc3cccc(C)c3)n2)csc1C | 5.5 | 16518* | -0.4 | ? | -6.2 | -0.7
Cn1c(Cn2nnc(-c3ccccc3)n2)nnc1SCc1ccccc1Cl | -16.9 | 16202* | 2.4 | ? | -0.8 | -3.6
CCC(=O)Nc1cccc(-c2nc3ccc(C)cc3o2)c1 | -2.7 | . | . | . | . | -1.6
